Screening data: PubChem BioAssay, several laboratories
ABHD5-PLIN5 inh: blocks binding of human ABHD5 to perilipin-5; hit rate 0.78% among 360,000; AID 602281; Q00G26+Q8WTS1; Split G. princeps luciferase complementation, luminescence, 4 h; inhibition, % at 4 µM;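 active = inhibition above the mean inhibition across every tested compound plus 3 SD, cut at about 22% in these data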
KKLEB cytotox: counter-screen for CF NF-kB inhibitors: cytotoxicity; KKLEB CF airway cells viability, ATPlite luminescence, overnight; stronger effect = lower value; cells stimulated with P. aeruginosa culture filtrate; activity change (cytotoxicity), % at 5 µM; hit rate 0.36% among 360,000;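 active = corrected activity change at or below -50% at 5 µM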
HIF-2a inh: blocks HIF-2a reporter activity; 786-0 RCC cells HIF-2a reporter, luciferase luminescence, overnight; inhibition, % at 18.8 µM; hit rate 0.72% among 360,000; AID 624352;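 active = inhibition of the luminescence signal of 40% or more relative to plate controls, in a single-dose primary screen at 18.75 µM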
TRPM1 prom inh: reduces MITF-dependent TRPM1 promoter luciferase signal; SK-MEL-5 TRPM1 promoter luciferase, 24 h; inhibition, % at 12.5 µM; hit rate 0.83% among 330,000;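 active = mean inhibition across replicates of 60% or more, whatever share of single replicates reaches that level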
CF NFkB block: blocks PAF-induced NF-kB reporter in cystic fibrosis cells | KKLEB NF-kB-GFP reporter, GFP fluorescence overnight | inhibition, % at 5 µM | hit rate 0.86% among 360,000;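 active = at least 50% inhibition at 5 µM, scaled per plate between neutral and stimulator controls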;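 also: PAF is a Pseudomonas aeruginosa culture filtrate used as stimulus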
Peg3 prom inh: reduces Peg3 promoter-driven luciferase expression in HeLa | hit rate 1.7% among 360,000 | HeLa PEG-Prom luciferase reporter, luminescence, overnight | AID 588405 | inhibition, % at 20 µM;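 active = inhibition of at least 50% at 20 µM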
CF NFkB conf: CF NF-kB inhibition confirmation, single concentration | shares compounds with CF NFkB block | KKLEB CF airway cells, PAF-induced NF-kB-GFP fluorescence, overnight | inhibition, % at 5 µM | hit rate 64% among 1,300; in the data active = inhibition above about 40%;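 also: stimulus PAF is a Pseudomonas aeruginosa filtrate and not platelet activating factor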
ABHD5 PLIN5 conf: ABHD5-PLIN5 interaction inhibition, confirmed; shares compounds with ABHD5-PLIN5 inh; biochemical ABHD5-PLIN5 interaction, luminescence; inhibition, % at 4 µM; hit rate 67% among 2,200; AID 651612; in the data active = inhibition above about 23%
HNF4 split-luc: active in HNF4 split-luciferase counter-screen for ABHD5-PLIN5 inhibitors. inhibition, % at 4 µM. HNF4 dimerization, luminescence, biochemical. AID 651674. shares compounds with ABHD5-PLIN5 inh. hit rate 77% among 2,200;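 active = mean inhibition across replicate wells exceeding the computed hit threshold, cut at about 13% in these data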;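 also: light from luciferase halves that rejoin when HNF4 fusion proteins dimerize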
Target sequence (P41235 whole entry, looked up, the tested form may be a part): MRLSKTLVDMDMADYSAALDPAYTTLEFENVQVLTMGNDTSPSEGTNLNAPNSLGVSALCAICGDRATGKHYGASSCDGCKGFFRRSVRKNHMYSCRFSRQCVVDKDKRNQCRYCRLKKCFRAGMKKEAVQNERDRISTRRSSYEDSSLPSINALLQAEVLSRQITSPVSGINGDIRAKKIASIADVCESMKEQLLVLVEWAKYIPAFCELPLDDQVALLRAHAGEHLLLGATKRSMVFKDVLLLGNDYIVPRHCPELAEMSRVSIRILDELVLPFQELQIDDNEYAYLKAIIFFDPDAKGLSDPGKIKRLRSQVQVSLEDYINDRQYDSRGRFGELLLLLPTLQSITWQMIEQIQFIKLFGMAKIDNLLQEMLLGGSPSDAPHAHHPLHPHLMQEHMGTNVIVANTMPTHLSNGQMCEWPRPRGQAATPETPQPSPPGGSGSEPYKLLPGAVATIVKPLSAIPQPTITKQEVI
HIF-2a inh conf: confirmation of HIF-2a inhibitors. inhibition, % at 18.8 µM. AID 651580. shares compounds with HIF-2a inh. hit rate 56% among 1,800. 786-0 RCC cells, HIF-2a luciferase reporter luminescence, overnight;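 active = mean inhibition across four replicates of at least 40 percent at the single tested concentration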
HIF-1a counter: counter-screen for HIF-2a inhibitors: HIF-1a inhibition in MiaPaCa-2 cells. shares compounds with HIF-2a inh. MiaPaCa-2 HIF-1a luciferase reporter, desferoxamine, overnight. inhibition, % at 18.8 µM. hit rate 72% among 1,800;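 active = mean inhibition of the reporter signal across four replicates at the single tested dose of 50% or more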
Numbers stand for hits; 0 = inactive; ? = inconclusive; - = not tested or not shown. Rows were chosen to be rich in hits. Some 3.1% of all compounds tested hit in one or more screens of this group.

SMILES | ABHD5-PLIN5 inh | KKLEB cytotox | HIF-2a inh | TRPM1 prom inh | CF NFkB block | Peg3 prom inh | ABHD5 PLIN5 conf | HNF4 split-luc | others
CCOC(=O)[C@]12Cc3cc(C)ccc3[C@H]1N(C)C(=O)c1ccccc12 | 0 | - | 0 | - | - | - | - | -
O=P(NC1CCCCC1)(Oc1ccccc1)Oc1ccccc1 | 0 | 0 | 0 | 0 | 0 | 0 | - | -
CCCCCC[N+](=O)[O-] | 0 | 0 | 0 | 0 | 0 | 0 | - | -
Cc1ccc(N2C(=O)NC(=O)/C(=C\c3cnc(-c4ccccc4)nc3)C2=O)cc1 | 30 | 0 | 0 | 0 | 0 | 0 | 86 | 92
S=C(NCCc1ccccc1)N1Cc2ccccc2-n2nncc2C1 | 0 | 0 | 0 | - | 0 | 0 | - | -
COC(=O)C1=C(c2ccc(OCc3ccccc3)cc2)C[C@@H]2CC[C@H]1N2C(=O)NCc1ccccc1C(F)(F)F | 0 | 0 | 0 | - | 0 | 0 | - | -
C=CCn1cc(C=C2C(=O)N(C)C(=O)N(C)C2=O)c2ccccc21 | 23 | 0 | 0 | 0 | 0 | 0 | 0 | 0
C/C=C/CC#N | 0 | 0 | 0 | 0 | 0 | 0 | - | -
Cc1ccc(N2C(=O)NC(=O)/C(=C/c3cnn(-c4ccc(C)cc4)c3)C2=O)cc1 | 0 | 0 | 0 | 0 | 0 | 0 | - | -
CC(Cc1ccccc1Sc1ccccc1O)N(C)C (configuration not stated) | 0 | 0 | 0 | 0 | 0 | 0 | - | -
CCOC(=O)CC(SP1(=S)OCC2(CC=CCC2)CO1)C(=O)OCC (configuration not stated) | 0 | 0 | 0 | 0 | 0 | 0 | - | -
O=c1[nH]c(O)c(/C=C2\C=NN=C2c2ccccc2)c(=O)[nH]1 | 30 | 0 | 0 | 0 | 0 | 0 | 62 | 63
N#C/C(N)=C(/N)C#N | 0 | 0 | 0 | 0 | 0 | 0 | - | -
CCOC(=O)[C@]12Cc3cc(Cl)ccc3[C@H]1N(C1CCCCC1)C(=O)c1ccccc12 | 51 | - | 85 | - | - | - | 40 | 39 | HIF-2a inh conf=97;HIF-1a counter=105
O=C(O)Cn1cc(/C=C2\C(=O)NC(=O)N(c3ccc(Br)cc3)C2=O)c2ccccc21 | 0 | 0 | 0 | 0 | 0 | 0 | - | -
COc1cc2c(c(OC)c1OC)-c1ccc(O)cc1C(NC(C)=O)CC2 (configuration not stated) | 0 | 0 | 0 | 61 | 67 | 0 | - | - | CF NFkB conf=88
O=C1NCN(c2ccccc2)C12CCN(C(c1ccccc1)c1nnnn1C1CCCC1)CC2 (configuration not stated) | 0 | 0 | 0 | - | 0 | 0 | - | -
Cc1ccc(O)c(CN2CCC3CCC(C3)C2)c1 (configuration not stated) | 0 | 0 | 0 | 0 | 0 | 0 | - | -
CCOC(=O)[C@]12Cc3cc(Cl)ccc3[C@H]1N(C(C)C)C(=O)c1ccccc12 | 33 | - | 90 | - | - | - | 25 | 29 | HIF-2a inh conf=95;HIF-1a counter=104
Cc1ccc2c(c1)C1C[N+](C)(CC(=O)c3ccc(Cl)cc3Cl)CCC1N2C(=O)c1ccc(F)cc1 (configuration not stated) | 0 | 0 | 0 | 0 | 0 | 0 | - | -
N#Cc1ccccc1OCC(=O)N1CCN(CC(=O)Nc2ccc(F)cc2)CC1 | 0 | 0 | 0 | 0 | 0 | 0 | - | -
CCN1C(=O)NC(=O)/C(=C\c2cn(CC(=O)N3CCCCC3)c3ccccc23)C1=O | 26 | 0 | 0 | 0 | 0 | 0 | 0 | 20
CN1[C@@H]2CC[C@H]1CC(OC1c3ccccc3CCc3ccccc31)C2 (some centres not stated) | 32 | 0 | 0 | 0 | 0 | 0 | 77 | 35
CNS(=O)(=O)c1ccc(-c2ccc(C=C3C(=O)NC(=O)NC3=O)o2)cc1 | 25 | 0 | 0 | 0 | 0 | 0 | 94 | 99
CCC(=NCCCn1ccnc1)c1c(O)n(-c2ccc(OC)cc2)c(=O)[nH]c1=O | 0 | 0 | 0 | 0 | 0 | 0 | - | -
SMILES | ABHD5-PLIN5 inh | KKLEB cytotox | HIF-2a inh | TRPM1 prom inh | CF NFkB block | Peg3 prom inh | ABHD5 PLIN5 conf | HNF4 split-luc | others
O=C1NC(=O)C(C2CCCCCC2)C(=O)N1 | 0 | 0 | 0 | 0 | 0 | 0 | - | -
O=c1[nH]c(=O)n(-c2ccc(F)cc2)c(O)c1/C=C1\C=Nc2ccccc21 | 0 | 0 | 0 | 0 | 0 | 0 | - | -
C=C1C(=O)OC2CC3(C)OC3CCC(C)=CC(OC(C)=O)C12 (configuration not stated) | 33 | 0 | 0 | 70 | 91 | 95 | 45 | 70 | CF NFkB conf=89
CCNC(=S)N(C)CCc1cc2c(c(OC)c1C=C1C(=O)N(C)C(=O)N(C)C1=O)OCO2 | 29 | 0 | 0 | 0 | 0 | 0 | 0 | 18
CN1CCC(N(C)c2nc(-c3ccc([N+](=O)[O-])cc3)nc3ccccc23)CC1 | 29 | 0 | 0 | ? | 0 | 108 | 0 | 0
O=C1NC(=S)NC(=O)C12C(c1ccccc1)NC(=S)NC2c1ccccc1 (configuration not stated) | 29 | 0 | 0 | 0 | 0 | 0 | 61 | 39
N#CC12CC(=O)N1Cc1cnnn1-c1ccccc12 (configuration not stated) | 0 | 0 | 0 | - | 0 | 0 | - | -
CN1C2CCC1/C(=C/c1ccccn1)C(=O)/C2=C\c1ccccn1 | 98 | -91 | 88 | 97 | 99 | 99 | 104 | 109
Clc1ccc2c(c1)C(c1ccccc1Cl)=NCc1nnc(N3CCN(CCSc4ccccc4)CC3)n1-2 | 26 | 0 | 0 | 0 | 0 | 0 | 0 | 0
C=C1C(=O)OC2CC3(C)OC3C3OC3C3=CC(OC3=O)C12 (configuration not stated) | 100 | 0 | 61 | - | 88 | 96 | 101 | 111 | CF NFkB conf=61;HIF-2a inh conf=68;HIF-1a counter=0
CC(=O)C1C2c3ccccc3O[C@@]1(C)N=c1s/c(=C/c3ccoc3)c(=O)n12 (some centres not stated) | 0 | 0 | 0 | 0 | 0 | 0 | - | -
Cc1ccc(N2C(=O)NC(=O)/C(=C\c3cn(CC(=O)O)c4ccccc34)C2=O)cc1 | 27 | 0 | 0 | 0 | 0 | 0 | 25 | 19
CC(C)C[C@H](NP(=O)(O)O[C@@H]1O[C@@H](C)[C@H](O)[C@@H](O)[C@H]1O)C(=O)N[C@@H](Cc1c[nH]c2ccccc12)C(=O)O | 0 | 0 | 0 | 0 | 0 | 0 | - | -
O=c1c2ccccc2nc(/C=C/c2ccccc2)n1-c1ccc(O)cc1 | 0 | 0 | 0 | 0 | 0 | 0 | - | -
N#CC1c2ccccc2-n2nncc2CN1Cc1cc(Cl)cc(Cl)c1 (configuration not stated) | 96 | 0 | 93 | 97 | 90 | 96 | - | - | CF NFkB conf=116;HIF-2a inh conf=98;HIF-1a counter=107
